± gives the standard deviation of the averaged measurements.
Key:
Settings in all cases: concentration: 10 µM; 24 h
[1] = test system: HCC1569; test: cell number relative to DMSO (% of DMSO); higher = more cells (less growth inhibition / toxicity)
Method in brief: (§1)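 HCC1569 and TDF cells were seeded at 800 per well in 384-well plates in RPMI with 10% FBS and treated with compounds at 10 µM for 24 h at 37 °C, in triplicate. After fixation in 3.7% formaldehyde, cells were stained with a rabbit anti-H1.0 antibody, an AlexaFluor 647 secondary and DAPI, and six fields per well were imaged at ×10. H1.0 nuclear intensity or cell number is given as percent of the plate control, using the median of replicates, with HCC1569 values smoothed for positional effects.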

[2] = test system: TDF; test: as above
Method in brief: as §1

[3] = test system: TDF; test: H1.0 immunofluorescence intensity relative to DMSO (% of DMSO); higher = stronger H1.0 induction, active = 120 or more
Method in brief: as §1

[4] = test system: HCC1569; test: H1.0 immunofluorescence intensity relative to DMSO (% of DMSO); higher = stronger H1.0 induction, active = 140 or more
Method in brief: as §1
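Throughout, for H1.0 immunofluorescence intensity relative to DMSO: TDF is a line of transformed human dermal fibroblasts of mesenchymal origin.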
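Throughout, for cell number relative to DMSO: TDF denotes transformed human dermal fibroblasts of mesenchymal origin.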

Row | SMILES | cell number [1] | cell number [2] | H1.0 immunofluorescence intensity [3] | H1.0 immunofluorescence intensity [4]
1 | Br.CN1C2CCC1CC(OC(=O)C(O)c1ccccc1)C2 (racemic) [DL-Homatropine hydrobromide] | 106 | 109 | 91.5 (inactive) | 85.8 (inactive)
2 | CC1(C)CCCC2(C)C1CCC1(C)OC(=O)CC12 [(3aR)-(+)-Sclaerolide] | 99 | 105 | 92.9 (inactive) | 84.9 (inactive)
3 | CN1C2CCC1CC(OC(=O)c1c[nH]c3ccccc13)C2.Cl (configuration not stated) [3-Tropanyl-indole-3-carboxylate hydrochloride] | 103 | 112 | 93.4 (inactive) | 112 (inactive)
4 | COc1ccccc1OCCNCC(O)COc1cccc2[nH]c3ccccc3c12 (configuration not stated) [Carvedilol] | 92.6 ± 15 | 104 ± 4.5 | 99.3 (inactive) | 106 (inactive)
5 | COc1cc(C(O)C(=O)O)ccc1O (configuration not stated) [hydroxy(4-hydroxy-3-methoxyphenyl)acetic acid] | 99.7 | 99.1 | 94.8 (inactive) | 99.4 (inactive)
6 | O=C(O)Cc1c[nH]c2ccc(O)cc12 [5-Hydroxyindolacetic acid] | 104 | 99.5 | 99.9 (inactive) | 97.9 (inactive)
7 | CC1=C(C)C(=O)C(CCCCC#CCCCC#CCO)=C(C)C1=O [Docebenone] | 93.3 | 75.3 | 103 (inactive) | 110 (inactive)
8 | CC1CCN(C(=O)CC#N)CC1N(C)c1ncnc2[nH]ccc12 (configuration not stated) [Tasocitinib] | 110 | 110 | 89.1 (inactive) | 73.7 (inactive)
9 | CC(=O)Oc1cc(C(C)C)c(OCCN(C)C)cc1C.Cl [Moxisylyte hydrochloride] | 105 | 104 | 91.4 (inactive) | 94.4 (inactive)
10 | NC(=O)c1cccc(NC(=O)/C=C/c2c[nH]c3ccccc23)c1 [(E)-3-(3-(1H-indol-3-yl)acrylamido)benzamide] | 97.9 | 103 | 88 (inactive) | 118 (inactive)
11 | Cc1cc(Nc2nc(NC(C)c3ccc(F)cc3)c(C#N)cc2F)n[nH]1 (configuration not stated) | 51.8 | 28 | 167 (active) | 146 (active)
12 | CCCCCCCCC=CCCCCCCCCCCC(=O)O [12(Z) Heneicosenoic acid] | 103 | 98 | 95.5 (inactive) | 115 (inactive)
13 | O=C(O)c1cccnc1Nc1cccc(C(F)(F)F)c1 [Niflumic acid] | 98.8 ± 5.9 | 95.2 ± 23 | 97.7 (inactive) | 101 (inactive)
14 | CC(C)Cc1ccc(C(C)C(=O)O)cc1 (racemic) | 103 | 112 | 95.4 (inactive) | 97.7 (inactive)
15 | Cc1scc2c1N(C(=O)CN1CCN(C)CC1)c1ccccc1NC2=O.Cl.Cl [Telenzepine.2HCl] | 101 | 99.1 | 96.6 (inactive) | 103 (inactive)
16 | CS(=O)(=O)c1ccc(C(O)C(COC(=O)CN)NC(=O)C(Cl)Cl)cc1 (configuration not stated) [Thiamphenicol glycinate] | 105 | 96.1 | 98.4 (inactive) | 106 (inactive)
17 | CC1(C)NC(=O)N(c2ccc([N+](=O)[O-])c(C(F)(F)F)c2)C1=O [Nilutamide] | 101 | 91 | 98.9 (inactive) | 100 (inactive)
18 | CC(=O)N1CCN(C(=O)/C=C/c2ccc(Sc3ccccc3C(C)C)c([N+](=O)[O-])c2)CC1 | 82.5 | 86.4 | 103 (inactive) | 123 (inactive)
19 | CN1C(=O)CC(C(=O)O)C1c1cccnc1 (stereo not drawn) [Trans-4-Cotininecarboxylic acid] | 98.4 | 100 | 93.3 (inactive) | 85.3 (inactive)
20 | CCCCCCCCCCCCCCCC(=O)NCC(COP(=O)([O-])OCC[N+](C)(C)C)OCC (racemic) [rac-2-Ethoxy-3-hexadecanamido-1-propylphosphocholine] | 96.1 | 96.3 | 97.5 (inactive) | 104 (inactive)
21 | Nc1ccc(CCNc2ncnc3c2ncn3C2OC(CO)C(O)C2O)cc1 (configuration not stated) [N6-2-(4-Aminophenyl)ethyladenosine] | 101 | 109 | 85.9 (inactive) | 94 (inactive)
22 | NS(=O)(=O)Cc1noc2ccccc12 [Zonisamide] | 101 | 94.5 | 96 (inactive) | 90.5 (inactive)
23 | CC(F)(F)CN1CCOc2c(nn(-c3ccccc3Cl)c2-c2ccc(Cl)cc2)C1=O | 104 | 101 | 93.5 (inactive) | 88.3 (inactive)
